# Records with an inconclusive call do not appear. Activity calls are given as the source filed them. Calls come from the whole dose curve; as a rule, active = well fitted activation curve with a large enough effect; inconclusive = small, poorly fitted or top-dose-only effect; inactive = flat fitted curve, though single readings scatter.
# Experiment: qHTS for Inhibitors of Cell Surface uPA Generation: FP59 Counterscreen for Cherry-picked Compounds; for activity (protection from FP59): 0% is about no effect
# Conditions: FP59 anthrax toxin cytotoxicity counterscreen, cells; series mostly up to 115 µM; activity (protection from FP59): at the top concentration
# Potency is the fitted concentration of half-maximal effect.
Structure (SMILES),activity (protection from FP59),Potency
COc1ccc(NC(=O)c2nn(C)c3c2CS(=O)(=O)c2ccccc2-3)cc1,-1.36% (inactive),
Fc1ccc(CNc2ccccn2)cc1,-1.43% (inactive),
O=C(c1cc(COc2ccc(F)cc2Cl)on1)N1CCCCCC1,-0.0358% (inactive),
CC1CCC(NC(=O)c2nn(C)c3c2CS(=O)(=O)c2ccccc2-3)CC1 (centres undefined),-1.25% (inactive),
C[C@H](CO)N1C[C@H](C)[C@H](CN(C)S(=O)(=O)c2cn(C)cn2)Oc2ccc(NC(=O)Nc3ccc(C(F)(F)F)cc3)cc2CC1=O,-1.57% (inactive),
O=S(=O)(c1ccc2nc(N3CCN(c4ccccc4)CC3)ccc2c1)N1CCCCC1,-1.27% (inactive),
O=C(C[n+]1ccccc1)Nc1ccccc1C(F)(F)F,-1.29% (inactive),
COCCn1nnnc1C(C(C)C)N1CCCC(C)C1 (centres undefined),-1.3% (inactive),
Oc1c(N=NC(=S)Nc2ccccc2F)c2ccccc2n1Cc1ccccc1Cl,-0.572% (inactive),
Cc1ccc(Cl)c(N/C=C/C(=O)c2ccccc2)c1,-1.59% (inactive),
CCNc1nc(Nc2ccc(C)c(Cl)c2)c2cnn(C)c2n1,-1.25% (inactive),
O=C1NC(CCc2ccccc2)C(=O)N1Cc1ccccc1Cl (centres undefined),0.227% (inactive),
CCS(=O)c1scc(-c2ccc(Cl)cc2)c1C#N (centres undefined),-1.16% (inactive),
NC(=O)CC(NC(=O)Cc1cccc2ccccc12)c1ccc(N2CCN(c3ccc(F)cc3)CC2)c([N+](=O)[O-])c1 (centres undefined),-1.4% (inactive),
CC(Sc1nnc2ccccn12)C(=O)NCc1ccc2c(c1)OCO2 (centres undefined),-1.47% (inactive),
COc1ccc(N2CC(C(=O)Nc3nnc(SCCC4OCCO4)s3)CC2=O)cc1 (centres undefined),-1.21% (inactive),
COc1cc(NC(=S)NCCc2ccc(S(N)(=O)=O)cc2)c(OC)cc1Cl,-1.42% (inactive),
S=C(Nc1ccccc1Oc1ccccc1)NC1CCCC1,-1.16% (inactive),
Cc1ccc(N2C(=O)CC(N3CCN/C3=C3\CC/C(=C\c4ccccc4)C3=O)C2=O)cc1 (centres undefined),-1.33% (inactive),
Cc1ccc(-c2cc(C(=O)NCC3CCCO3)no2)cc1 (centres undefined),-1.57% (inactive),

Structure (SMILES),activity (protection from FP59),Potency
COc1ccccc1N1CCN(CC(=O)c2c(C)[nH]c3ccccc23)CC1,-1.27% (inactive),
C=CC[n+]1c(/C=C/c2ccc(OC(C)=O)c(OC)c2)ccc2ccccc21,-1.44% (inactive),
Cc1ccc(NC(=S)N2CCN(Cc3ccc4c(c3)OCO4)CC2)c(C)c1,-1.41% (inactive),
CCN(CC)C(=O)Cn1cc(/C=C(\C#N)C(=O)NC2CC2)c2ccccc21,-1.32% (inactive),
COc1cccc(CNC(=O)C2CCCN(S(=O)(=O)c3ccc4c(c3)C(C)(C)C(=O)N4C)C2)c1 (centres undefined),-1.51% (inactive),
C[C@]12CCC(O)CC1CCC1C2CC[C@]2(C)C(c3cc(C(F)(F)F)n[nH]3)CCC12 (some centres undefined),-1.52% (inactive),
CCCc1nn2c(=O)cc(CSCC(=O)Nc3ccccc3)nc2s1,-1.23% (inactive),
O=C1C=CC(O)(c2cc(=O)c3c(O)cc(O)cc3o2)C=C1,,14.7 µM (active)
CC(=O)c1c(C)n(-c2ccccc2Br)c2ccc(O)cc12,-1.5% (inactive),
COc1ccccc1CNC(=O)CCCn1nc(C)c2c(C)n(-c3ccccc3)nc2c1=O,-1.42% (inactive),
CCCCNc1nnc(SCC(=O)c2c(N)n(CCC)c(=O)[nH]c2=O)s1,-1.3% (inactive),
Cn1c(SCC(=O)NCCc2ccccc2)ncc(C(=O)Nc2ccc(F)cc2)c1=O,-1.23% (inactive),
CC1(C)CC(=O)C=C(c2ccc3ccccc3c2)C1,0.0857% (inactive),
COc1cc(CCC(=O)OCC(=O)Nc2ccc(C)cc2Br)cc(OC)c1OC,-1.45% (inactive),
Cc1ccccc1N1C(=O)C(Cc2ccc(F)cc2)S/C1=C(\C#N)C(N)=O (centres undefined),-1.54% (inactive),
CN(CCO)c1ccc(C(C(=O)c2ccccc2)c2ccc(N(C)CCO)cc2)cc1,0.252% (inactive),
CSc1ccc(CNCCCN(C)C)cc1,-1.44% (inactive),
CC1CC(C)(C)Nc2ccc(N=O)cc21 (centres undefined),-1.58% (inactive),
COc1ccc(C(=O)NCC(=O)N/N=C/c2c(C)[nH]c3ccccc23)cc1,-1.27% (inactive),

# Source: PubChem BioAssay AID720517 (National Center for Advancing Translational Sciences (NCATS), 2013)
